{"source": "the supplement of paper PMC4709259", "note": "Structures can show the parent of a compound that is named as a salt. ± gives the standard deviation.", "data": [{"tested_on": "Jurkat", "experiment": "cell count relative to DMSO control (fraction of control); higher = more cells (less growth inhibition)", "conditions": "48 h", "values": [{"smiles": "CN(C)C(=O)Oc1ccc[n+](C)c1", "note": "[Pyridostigmine Bromide] (concentration: 25 µM)", "cell count": "0.651 ± 0.11"}, {"smiles": "COc1cccc(C2(O)CCCCC2CN(C)C)c1", "note": "(stereo not given) [Tramadol·HCl] (concentration: 25 µM)", "cell count": "0.58 ± 0.18"}, {"smiles": "CC(O)(CS(=O)(=O)c1ccc(F)cc1)C(=O)Nc1ccc(C#N)c(C(F)(F)F)c1", "note": "(stereo not given) [Bicalutamide] (concentration: 25 µM)", "cell count": "0.836 ± 0.064"}, {"smiles": "CN1[C@@H]2C[C@@H](OC(=O)[C@H](CO)c3ccccc3)C[C@H]1[C@@H]1O[C@@H]12", "note": "[Scopolamine·HBr] (concentration: 25 µM)", "cell count": "0.608 ± 0.1"}, {"smiles": "O=C1Nc2ccc(Cl)cc2C(c2ccccc2Cl)=NC1O", "note": "(stereo not given) [Lorazepam] (concentration: 25 µM)", "cell count": "0.912 ± 0.056"}, {"smiles": "C=CCN1CC[C@]23c4c5ccc(O)c4O[C@H]2C(=O)CC[C@@]3(O)[C@H]1C5", "note": "[Naloxone·HCl] (concentration: 25 µM)", "cell count": "0.96 ± 0.071"}, {"smiles": "CN1C(=O)C(O)N=C(c2ccccc2)c2cc(Cl)ccc21", "note": "(stereo not given) [Temazepam] (concentration: 25 µM)", "cell count": "0.916 ± 0.032"}, {"smiles": "C#CCN(C)[C@H](C)Cc1ccccc1", "note": "[Selegiline·HCl] (concentration: 25 µM)", "cell count": "0.711 ± 0.098"}, {"smiles": "CN1C(=O)CC(=O)N(c2ccccc2)c2cc(Cl)ccc21", "note": "[Clobazam] (concentration: 25 µM)", "cell count": "0.64 ± 0.12"}, {"smiles": "CN1CCN(C(=O)O[C@H]2c3nccnc3C(=O)N2c2ccc(Cl)cn2)CC1", "note": "[Eszopiclone] (concentration: 25 µM)", "cell count": "0.796 ± 0.072"}, {"smiles": "O=C(O)CCCc1ccc(N(CCCl)CCCl)cc1", "note": "[Chlorambucil] (concentration: 250 nM)", "cell count": "0.352 ± 0.089"}, {"smiles": "Cc1c(N)nc(C(CC(N)=O)NCC(N)C(N)=O)nc1C(=O)NC(C(=O)NC(C)C(O)C(C)C(=O)NC(C(=O)NCCc1nc(-c2nc(C(=O)NCCC[S+](C)C)cs2)cs1)C(C)O)C(O[C@@H]1O[C@@H](CO)[C@@H](O)[C@H](O)[C@@H]1O[C@H]1O[C@H](CO)[C@@H](O)[C@H](OC(N)=O)[C@@H]1O)c1cnc[nH]1", "note": "(stereo not given in full) [Bleomycin Sulfate] (concentration: 2.5 µM)", "cell count": "0.297 ± 0.043"}, {"smiles": "NCCCNCCSP(=O)(O)O", "note": "[Amifostine] (concentration: 25 µM)", "cell count": "0.8 ± 0.12"}, {"smiles": "CN(C)[C@@H]1C(=O)C(C(N)=O)=C(O)[C@@]2(O)C(=O)C3=C(O)c4c(O)cccc4[C@@](C)(O)[C@H]3C[C@@H]12", "note": "[Tetracycline] (concentration: 25 µM)", "cell count": "0.556 ± 0.046"}, {"smiles": "O=P1(N(CCCl)CCCl)NCCCO1", "note": "(stereo not given) [Cyclophosphamide (Free Base)] (concentration: 25 µM)", "cell count": "0.623 ± 0.15"}]}]}
